# Bioassay records: PubChem BioAssay, The Scripps Research Institute Molecular Screening Center
# hgDAF-12 ag: activates the H. glycines DAF-12 receptor ligand-binding domain; AID 687014; hit rate 1.8% among 370,000; HEK293 GAL4-hgDAF12 UAS-luciferase reporter, agonist luminescence; normalized to butyrate control; activation, % at 6.8 µM;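 active = activation above a cutoff set at the mean of all screened compounds plus 3 SD, cut at about 10% in these data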;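 note: 0% = DMSO wells and 100% = sodium butyrate wells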
# DAX1 inh-1: inhibits human nuclear receptor DAX1 | HEK293 Gal4-DAX1 luciferase reporter, luminescence | hit rate 0.99% among 340,000 | inhibition, % at 6.75 µM | P51843;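 active = inhibition above the mean over all tested compounds plus 3 SD, cut at about 4.2% in these data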;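 note: 0% = DAX1-transfected cells with DMSO and 100% = empty-vector control cells with DMSO; inhibition shows as a rise in luminescence from relieved DAX1 repression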
# ssDAF12 agonist: S. stercoralis DAF-12 activation, primary screen. hit rate 1% among 370,000. AID 652126. HEK293 ssDAF-12/GRIP1 lit1-tk-luc reporter, luminescence; % of 3 µM dafachronic acid response. activation, % at 6.8 µM;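 active = activation above the mean over all tested compounds plus 3 SD, cut at about 0.9% in these data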;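 note: 0% = DMSO-only wells and 100% = 3 µM delta7-dafachronic acid wells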
# AHR act: human AHR activation; P35869; AID 2796; AHR-responsive luciferase reporter cells, luminescence; hit rate 2.5% among 320,000; activation, % at 5 µM; in the data active = activation above about 47%;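 note: 0% = vehicle wells and 100% = reference agonist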
# DAX1 inh-2: inhibitors of DAX1 repression of SF-1 activated StAR promoter. HEK293T StAR-luciferase reporter, SF-1/DAX-1 repression relief. AID 652010. hit rate 1.1% among 370,000. inhibition, % at 6.8 µM;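 active = inhibition above the mean over all tested compounds plus 3 SD, cut at about 3.6% in these data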;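 note: 0% = DAX-1 cells with DMSO and 100% = cells lacking DAX-1 with DMSO; higher inhibition means more luminescence from relief of DAX-1 repression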
# hcDAF-12 act: activates DAF-12 receptor from parasite H. contortus; hit rate 1.4% among 370,000; HEK293 hcDAF-12 lit1-tk-luc reporter, luminescence; 0% DMSO, 100% Δ7-dafachronic acid; activation, % at 6.8 µM;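 active = activation above the mean of all tested compounds plus 3 SD, cut at about 5.5% in these data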;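 note: 100% = response to 3 µM Δ7-dafachronic acid high control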
# LXRb hcDAF ctr: activates human LXR-beta, counter-screen for hcDAF-12 agonists. shares compounds with hcDAF-12 act. HEK293 Gal4-LXR tk-luc reporter, luminescence, 24 h; normalized: DMSO 0%, positive control 100%. activation, % at 6.8 µM. 3,400 tested, under 10 active;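 active = mean percent activation of the reporter above a cutoff set as the average over tested compounds plus their standard deviation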
# hcDAF12 conf: confirmation of H. contortus DAF-12 agonists; shares compounds with hcDAF-12 act; hit rate 61% among 3,400; activation, % at 6.8 µM; HEK293 hcDAF-12 lit1-tk-luc reporter, luminescence; % of Δ7-dafachronic acid response; AID 743032;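 active = mean activation across triplicate tests above the threshold derived from the earlier primary screen, cut at about 5.5% in these data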;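 note: 0% = DMSO only wells and 100% = 3 µM Δ7-dafachronic acid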
# hgDAF12 conf: hgDAF-12 agonism, confirmation assay. shares compounds with hgDAF-12 ag. HEK293 GAL4-hgDAF12 luciferase reporter, agonist mode; percent of butyrate response. activation, % at 6.8 µM. hit rate 80% among 3,300. AID 743050;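 active = mean activation over triplicate wells above the hit cutoff derived from the earlier primary screen, cut at about 11% in these data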;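 note: 0% = DMSO low control and 100% = 2 mM sodium butyrate high control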
# LXR ag 2: counter-screen for DAF-12 agonists: agonists of human LXR-beta; HEK293 Gal4-LXR luciferase reporter, 24 h; activation, % at 6.8 µM; 3,300 tested, under 10 active; shares compounds with hgDAF-12 ag; AID 743051;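 active = mean activation of the triplicate above a set limit carried over from the primary screen, none filed active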
# * marks the source's active call; other numbers are inactive results; x = not tested or not shown; ! = not active in a repeat. Sampled rows, rich in hits. Any-hit rate of the full collection: about 5.7%.
SMILES,hgDAF-12 ag,DAX1 inh-1,ssDAF12 agonist,AHR act,DAX1 inh-2,hcDAF-12 act,LXRb hcDAF ctr,hcDAF12 conf,hgDAF12 conf,LXR ag 2
O=c1ccn([C@H]2C[C@H](O)[C@@H](CO)O2)c(=O)[nH]1,3,2,-2,-1,0,-1,x,x,x,x
O=C(O)c1cc(N/N=C/c2ccc(-c3ccccc3)cc2)ccc1Cl,24*,3,1.3*,x,2,11*,2,12*,25*,1
COc1ccc2nc(NC(=O)c3ccccc3F)sc2c1,16*,2,0,-8,3,6.9*,2,6.2*,21*,1
Cc1ccc(COc2ccc(C)nc2[N+](=O)[O-])cc1,14*,x,0,-5,2,9.6*,1,7.3*,14*,1
Cc1c(C(C)(C)C)sc(=NC(=O)c2ccccc2O)n1C,14*,2,0,40,1,6.9*,2,14*,15*,1
CCN(CC)S(=O)(=O)c1ccc(C(=O)OCC(=O)Nc2ccc(-c3nc4ccc(C)cc4s3)cc2)cc1,14*,0,0,-1,4.0*,7.6*,2,8.9*,23*,1
COC(=O)Cc1nnn2c1[C@H](C)[C@@H](OC)c1cccc(Cl)c1-2,1,x,-1,x,0,-1,x,x,x,x
CCc1ccc(C2=NN(S(C)(=O)=O)C(c3cccs3)C2)cc1 (stereo not given),15*,1,2.6*,26,3,12*,1,6.1*,23*,1
CCc1ccc(NC(=O)c2cc(C(C)C)on2)cc1,15*,0,0,-2,3,7.1*,1,6.0*,19*,1
O=c1c(-c2cc3ccccc3o2)[n+]([O-])c2ccccc2n1OCc1ccccn1,18*,4,2.2*,45,4.3*,15*,1,9.7*,21*,1
Cc1ccc(NC(=O)c2ccccc2O)cc1,20*,0,2.1*,20,3,10*,2,8.3*,17*,1
CCOc1ccc(N=C(C)C2=C(O)c3ccccc3C2=O)cc1,10,3,0,3,1,2,x,x,x,x
O=[N+]([O-])c1ncccc1OCc1ccccc1Br,1,0,-1,1,0,-2,x,x,x,x
C/C(=N\NC(=O)c1nn(C)c(C)c1Br)c1ccc(NC(=O)c2ccccc2F)cc1,14*,4.4*,0,-1,4.2*,7.2*,0,0,2,0
O=C(N/N=C/c1cccs1)c1n[nH]c2c1CCC2,14*,2,1.8*,35,1,7.1*,1,3,14*,1
CC(C)OC(=O)c1ccc2nc3ccccc3nc2c1,17*,3,1.2*,8,2,7.8*,2,8.1*,17*,1
Cc1cccc(S(=O)(=O)NCCNS(=O)(=O)c2cccc(C)c2)c1,0,-1,-1,0,0,0,x,x,x,x
Cc1cc(C(=O)CSc2ncccn2)c(C)n1Cc1ccco1,17*,1,0.9*,7,4,6,x,x,18*,1
COCc1c(C(=O)N/N=C(/C)c2ccc(OCc3ccccc3)cc2)nnn1-c1nonc1N,14*,0,0,6,1,8.5*,0,3,8,0
O=C(CNC(=O)c1ccccc1)OC1CCCCC1,16*,2,-1,2,3,3,x,x,18*,1
CC(=O)Nc1ccc(NS(=O)(=O)c2c(Cl)cccc2Cl)cc1,1,0,-1,4,1,-2,x,x,x,x
O=C(/C=C/Nc1ccccc1)c1ccc(Cl)cc1Cl,15*,4,1.1*,-3,3,8.0*,1,5,26*,1
